Results as given in PubChem BioAssay (NCATS).
Results filed as inconclusive are left out. Calls of active or inactive are those of the source. Unless noted, the call rests on the fitted dose curve; in most records, active means well fitted activation curve with a large enough effect in the main read-out, with a control signal flat (not every such curve was filed as active); inconclusive means small, poorly fitted or top-dose-only effect, or effect the other way, or a change in a side signal; inactive means flat fitted curve, though single readings scatter.

Target: Mitogen-activated protein kinase 10 (Mus musculus) (UniProt Q61831)
Test: JNK3 AlphaScreen Assay (AID 530; active means well fitted curve in either direction with a large enough effect, not every such curve was filed as active;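 further: kinase came from lysate of stimulated human HepG2 cells; signal reports phosphorylation of biotinylated GST-cJun 1-79 at Ser73 with 10 µM ATP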)
Settings: JNK3 lysate, c-Jun phosphorylation; series mostly up to 57.1 µM
Summary of the method: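 Pre-activated (IL-1β/TNFα) JNK3 in HepG2 lysates phosphorylates biotin-GST-cJun(1-79), 10 uM ATP; anti-phospho-cJun(Ser73) AlphaScreen read at room temperature, pH 7.6 Tris buffer. Compounds pre-incubated 15 min as titrations.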

outcome, inactive:
COC(=O)[C@H]1C[C@@H]1[C@H](N)c1ccccc1
COC(=O)[C@@]1(Cc2ccc(OC)cc2)[C@H]2c3cc(C(=O)N4CCCC4)n(CCc4ccc(O)c(O)c4)c3C[C@H]2CN1C(=O)c1ccccc1
COC(=O)[C@@]1(Cc2ccc(OC)cc2)[C@H]2c3cc(C(=O)N4CCCC4)n(CCN4CNCC4=O)c3C[C@H]2CN1C(=O)c1ccccc1
COC(=O)[C@@]1(Cc2ccc(OC)cc2)[C@H]2c3cc(C(=O)N4CCCC4)n(CCc4ccc(O)c(OC)c4)c3C[C@H]2CN1C(=O)c1ccccc1
COC(=O)[C@@]1(Cc2ccc(F)cc2)[C@H]2c3cc(C(=O)N4CCCC4)n(Cc4cc(C)n(C)n4)c3C[C@H]2CN1C(=O)c1ccccc1
COC(=O)[C@@]1(Cc2ccc(OC)cc2)[C@H]2c3cc(C(=O)N(C)C)n(C[C@H](O)CO)c3C[C@H]2CN1C(=O)c1ccccc1
COC(=O)[C@@]1(Cc2ccccc2)[C@H]2c3cc(C(=O)N4CCCC4)n(Cc4ccccc4)c3C[C@H]2CN1C(=O)c1ccccc1
C[C@@]1(C(NS(=O)(=O)c2cccc3cccnc23)c2ccc(-c3ccccc3)cc2)C[C@H]1C1CCCCC1 (stereo partly specified)
COc1ccc(CNC(=O)[C@H]2C[C@@H]2[C@H](NP(=O)(c2ccccc2)c2ccccc2)c2ccccc2)cc1OC
CCc1c2c(nc3ccccc13)OC(C)C2 (stereo unspecified)
C[C@@H](C(=O)Nc1ccc2ccccc2c1)[C@@H]1C[C@@]1(C)[C@@H](NS(=O)(=O)c1ccccc1)c1ccccc1
Nc1ccccc1C#CCCCCO
COC(=O)[C@@]1(Cc2ccc(OC)cc2)[C@H]2c3cc(C(=O)N(C)C)n(CCF)c3C[C@H]2CN1C(=O)c1ccccc1
COC(=O)[C@@]1(Cc2ccc(OC)cc2)[C@H]2c3cc(C(=O)N4CCCC4)n(Cc4ccccn4)c3C[C@H]2CN1C(=O)c1ccccc1
COC(=O)[C@@]1(Cc2ccc(F)cc2)[C@H]2c3cc(C(=O)N(C)C)n(Cc4ccc(OC(F)(F)F)cc4)c3C[C@H]2CN1C(=O)c1ccccc1
COC(=O)[C@@]1(Cc2ccccc2)[C@H]2c3cc(C(=O)N(C)C)n(Cc4ccc(S(C)(=O)=O)cc4)c3C[C@H]2CN1C(=O)c1ccccc1
COC(=O)[C@H]1C[C@@H]1[C@H](NS(=O)(=O)c1ccccc1)c1ccccc1
COC(=O)[C@@]1(Cc2ccccc2)[C@H]2c3cc(C(=O)N(C)C)n(CCF)c3C[C@H]2CN1C(=O)c1ccccc1
COCCn1c(C(=O)N2CCCC2)cc2c1C[C@H]1CN(C(=O)c3ccccc3)[C@@](Cc3ccccc3)(C(=O)OC)[C@@H]21
C[C@@H](C(=O)Nc1ccc2ccccc2c1)[C@H]1C[C@]1(C)[C@H](NC(=O)c1cccnc1)c1ccccc1
COC(=O)[C@@]1(Cc2ccc(OC)cc2)[C@H]2c3cc(C(=O)N4CCCC4)n(CCN4CCOCC4)c3C[C@H]2CN1C(=O)c1ccccc1
COC(=O)[C@@]1(Cc2ccc(F)cc2)[C@H]2c3cc(C(=O)N(C)C)n(Cc4ccsc4Br)c3C[C@H]2CN1C(=O)c1ccccc1
C[C@@H](C(=O)Nc1ccc2ccccc2c1)[C@@H]1C[C@@]1(C)[C@@H](NC(=O)c1ccccc1)c1ccccc1
COC(=O)[C@@]1(Cc2ccc(OC)cc2)[C@H]2c3cc(C(=O)N(C)C)n(Cc4c(CO)[nH]cc(C)c4=O)c3C[C@H]2CN1C(=O)c1ccccc1
Cc1cc(CNC(=O)[C@H](C)[C@H]2C[C@]2(C)[C@H](NC(=O)OCc2ccccc2)c2ccccc2)nn1C
COC(=O)[C@@]1(Cc2ccc(OC)cc2)[C@H]2c3cc(C(=O)N4CCCC4)n(CCF)c3C[C@H]2CN1C(=O)c1ccccc1
COC(=O)[C@@]1(Cc2ccc(OC)cc2)[C@H]2c3cc(C(=O)N4CCCC4)n(CCO)c3C[C@H]2CN1C(=O)c1ccccc1
C[C@@H](C(=O)NCc1ccccc1)[C@@H]1C[C@@]1(C)[C@@H](NC(=O)OCc1ccccc1)c1ccccc1
COc1ccc(NC(=O)CCCCC#Cc2ccccc2)cc1

Target: 3',5'-cyclic-AMP phosphodiesterase 4B (Homo sapiens) (UniProt Q07343)
Sequence (Q07343 whole entry, looked up): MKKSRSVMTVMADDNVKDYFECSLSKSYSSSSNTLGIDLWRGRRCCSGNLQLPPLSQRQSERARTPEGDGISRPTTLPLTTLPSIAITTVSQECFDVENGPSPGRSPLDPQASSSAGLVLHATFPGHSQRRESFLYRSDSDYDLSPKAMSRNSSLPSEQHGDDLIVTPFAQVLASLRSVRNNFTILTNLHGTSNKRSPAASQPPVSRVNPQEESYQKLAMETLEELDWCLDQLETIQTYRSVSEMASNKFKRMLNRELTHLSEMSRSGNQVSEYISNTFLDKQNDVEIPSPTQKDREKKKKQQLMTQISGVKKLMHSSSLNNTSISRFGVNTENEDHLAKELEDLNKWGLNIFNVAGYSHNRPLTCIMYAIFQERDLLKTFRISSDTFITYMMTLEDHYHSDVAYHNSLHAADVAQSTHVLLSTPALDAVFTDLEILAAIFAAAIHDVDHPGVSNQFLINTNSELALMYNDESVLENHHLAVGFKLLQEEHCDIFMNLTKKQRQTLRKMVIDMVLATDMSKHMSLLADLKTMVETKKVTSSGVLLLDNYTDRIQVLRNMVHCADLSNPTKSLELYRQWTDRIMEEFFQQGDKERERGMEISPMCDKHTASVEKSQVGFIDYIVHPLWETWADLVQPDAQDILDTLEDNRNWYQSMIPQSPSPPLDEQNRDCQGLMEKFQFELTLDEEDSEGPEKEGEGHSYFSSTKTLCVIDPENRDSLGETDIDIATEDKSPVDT
Test: qHTS Assay for Inhibitors of PDE-IV (AID 607)
Settings: HEK293 ACTOne CNG channel cells, membrane potential fluorescence; series mostly up to 22.9 µM
Summary of the method: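 Live HEK293 cells with a modified cyclic nucleotide-gated (CNG) channel report intracellular cAMP via membrane-potential dye fluorescence (ex 535/em 590 nm). Endogenous PDE-IV was targeted. Compounds were tested at up to 22.9 uM final; RO 20-1724 100 uM served as control.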

outcome, inactive:
COC(=O)[C@@]1(Cc2ccc(OC)cc2)[C@H]2c3cc(C(=O)N(C)C)n(C)c3C[C@H]2CN1C(=O)c1ccccc1
COC(=O)[C@@]1(Cc2ccc(F)cc2)[C@H]2c3cc(C(=O)N(C)C)n(Cc4nc5ccccc5[nH]4)c3C[C@H]2CN1C(=O)c1ccccc1
Cc1ccc(CNC(=O)[C@H](C)[C@H]2C[C@]2(C)[C@H](NC(=O)OCc2ccccc2)c2ccccc2)o1
COC(=O)[C@@H]1C[C@H]1[C@@H](NC(C)=O)c1ccccc1
Cc1ccc(CNC(=O)[C@H](C)[C@@H]2C[C@@]2(C)[C@@H](NC(=O)OCc2ccccc2)c2ccccc2)o1
COC(=O)[C@@H]1C[C@H]1[C@@H](NS(=O)(=O)c1ccccc1)c1ccccc1
COC(=O)[C@@]1(Cc2ccc(OC)cc2)[C@H]2c3cc(C(=O)N4CCCC4)n(Cc4ccc(C)c(F)c4F)c3C[C@H]2CN1C(=O)c1ccccc1
COC(=O)[C@@]1(Cc2ccc(OC)cc2)[C@H]2c3cc(C(=O)N(C)C)n(CCO)c3C[C@H]2CN1C(=O)c1ccccc1
COC(=O)[C@H]1C[C@@H]1[C@H](NC(C)=O)c1ccccc1
COC(=O)[C@@]1(Cc2ccc(F)cc2)[C@H]2c3cc(C(=O)N4CCCC4)n(Cc4ccc(C(F)(F)F)nc4)c3C[C@H]2CN1C(=O)c1ccccc1
COC(=O)[C@@]1(Cc2ccc(F)cc2)[C@H]2c3cc(C(=O)N4CCCC4)n(C[C@H](O)CO)c3C[C@H]2CN1C(=O)c1ccccc1
COC(=O)[C@H]1C[C@@H]1[C@H](N)c1ccccc1
COC(=O)[C@@]1(Cc2ccc(OC)cc2)[C@H]2c3cc(C(=O)N4CCCC4)n(CCc4ccc(O)c(O)c4)c3C[C@H]2CN1C(=O)c1ccccc1
COC(=O)[C@@]1(Cc2ccc(OC)cc2)[C@H]2c3cc(C(=O)N4CCCC4)n(CCN4CNCC4=O)c3C[C@H]2CN1C(=O)c1ccccc1
COC(=O)[C@@]1(Cc2ccc(OC)cc2)[C@H]2c3cc(C(=O)N4CCCC4)n(CCc4ccc(O)c(OC)c4)c3C[C@H]2CN1C(=O)c1ccccc1
COC(=O)[C@@]1(Cc2ccc(F)cc2)[C@H]2c3cc(C(=O)N4CCCC4)n(Cc4cc(C)n(C)n4)c3C[C@H]2CN1C(=O)c1ccccc1
COC(=O)[C@@]1(Cc2ccc(OC)cc2)[C@H]2c3cc(C(=O)N(C)C)n(C[C@H](O)CO)c3C[C@H]2CN1C(=O)c1ccccc1
COC(=O)[C@@]1(Cc2ccccc2)[C@H]2c3cc(C(=O)N4CCCC4)n(Cc4ccccc4)c3C[C@H]2CN1C(=O)c1ccccc1
C[C@@]1(C(NS(=O)(=O)c2cccc3cccnc23)c2ccc(-c3ccccc3)cc2)C[C@H]1C1CCCCC1 (stereo partly specified)
COc1ccc(CNC(=O)[C@H]2C[C@@H]2[C@H](NP(=O)(c2ccccc2)c2ccccc2)c2ccccc2)cc1OC
CCc1c2c(nc3ccccc13)OC(C)C2 (stereo unspecified)
C[C@@H](C(=O)Nc1ccc2ccccc2c1)[C@@H]1C[C@@]1(C)[C@@H](NS(=O)(=O)c1ccccc1)c1ccccc1
Nc1ccccc1C#CCCCCO
COC(=O)[C@@]1(Cc2ccc(OC)cc2)[C@H]2c3cc(C(=O)N(C)C)n(CCF)c3C[C@H]2CN1C(=O)c1ccccc1
COC(=O)[C@@]1(Cc2ccc(OC)cc2)[C@H]2c3cc(C(=O)N4CCCC4)n(Cc4ccccn4)c3C[C@H]2CN1C(=O)c1ccccc1
COC(=O)[C@@]1(Cc2ccc(F)cc2)[C@H]2c3cc(C(=O)N(C)C)n(Cc4ccc(OC(F)(F)F)cc4)c3C[C@H]2CN1C(=O)c1ccccc1
COC(=O)[C@@]1(Cc2ccccc2)[C@H]2c3cc(C(=O)N(C)C)n(Cc4ccc(S(C)(=O)=O)cc4)c3C[C@H]2CN1C(=O)c1ccccc1
COC(=O)[C@H]1C[C@@H]1[C@H](NS(=O)(=O)c1ccccc1)c1ccccc1
COC(=O)[C@@]1(Cc2ccccc2)[C@H]2c3cc(C(=O)N(C)C)n(CCF)c3C[C@H]2CN1C(=O)c1ccccc1
COCCn1c(C(=O)N2CCCC2)cc2c1C[C@H]1CN(C(=O)c3ccccc3)[C@@](Cc3ccccc3)(C(=O)OC)[C@@H]21
C[C@@H](C(=O)Nc1ccc2ccccc2c1)[C@H]1C[C@]1(C)[C@H](NC(=O)c1cccnc1)c1ccccc1
COC(=O)[C@@]1(Cc2ccc(OC)cc2)[C@H]2c3cc(C(=O)N4CCCC4)n(CCN4CCOCC4)c3C[C@H]2CN1C(=O)c1ccccc1
COC(=O)[C@@]1(Cc2ccc(F)cc2)[C@H]2c3cc(C(=O)N(C)C)n(Cc4ccsc4Br)c3C[C@H]2CN1C(=O)c1ccccc1
C[C@@H](C(=O)Nc1ccc2ccccc2c1)[C@@H]1C[C@@]1(C)[C@@H](NC(=O)c1ccccc1)c1ccccc1
COC(=O)[C@@]1(Cc2ccc(OC)cc2)[C@H]2c3cc(C(=O)N(C)C)n(Cc4c(CO)[nH]cc(C)c4=O)c3C[C@H]2CN1C(=O)c1ccccc1
Cc1cc(CNC(=O)[C@H](C)[C@H]2C[C@]2(C)[C@H](NC(=O)OCc2ccccc2)c2ccccc2)nn1C
COC(=O)[C@@]1(Cc2ccc(OC)cc2)[C@H]2c3cc(C(=O)N4CCCC4)n(CCF)c3C[C@H]2CN1C(=O)c1ccccc1
